Out of some 5,500 compounds screened, about 2,000 (36%) were called active. Another 18% or so got no clear call; they are omitted. This is one part of the list. Unmarked numbers belong to inactive results. Rule as the data show it: active = normalized growth mostly below about 0.91 (no sharp cut-off); inconclusive = no clear call, values can overlap the other calls; inactive = mostly above about 0.92.
Assay: chemical genetic growth profiling, strain panel (AID 1159580);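 also: tested at 20 µM; growth read once vehicle control cultures reached saturation at 30 °C; 1 = growth at the plate median or of vehicle wells; lower values mean less growth of the strain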
Conditions: S. cerevisiae deletion strains, growth OD
[1] = locus YDL101C, strain DUN1, stronger effect = lower value
[2] = locus YHR030C, strain SLT2, stronger effect = lower value

Work on `COC(=O)C1=C(Nc2ccc(Cl)cc2)CSC1` yielded a normalized growth (locus YAL013W, strain DEP1, stronger effect = lower value) of 0.956, a normalized growth (locus YBR229C, strain ROT2, stronger effect = lower value) of 0.967 and a normalized growth (locus YCL061C, strain MRC1, stronger effect = lower value) of 0.959. For the same compound, the normalized growth [1] was 0.941, the normalized growth (locus YDL134C, strain PPH21, stronger effect = lower value) was 0.773 (active) and the normalized growth (locus YDR150W, strain NUM1, stronger effect = lower value) was 0.929. For the same compound, the normalized growth (locus YEL061C, strain CIN8, stronger effect = lower value) was 0.771 (active), the normalized growth (locus YGR078C, strain PAC10, stronger effect = lower value) was 0.949 and the normalized growth [2] was 0.203 (active). For the same compound, the normalized growth (locus YHR087W, strain rtc3, stronger effect = lower value) was 0.962, the normalized growth (locus YJL187C, strain SWE1, stronger effect = lower value) was 0.902 (active) and the normalized growth (locus YJR075W, strain HOC1, stronger effect = lower value) was 0.911. For the same compound, the normalized growth (locus YKL190W, strain CNB1, stronger effect = lower value) was 0.834 (active), the normalized growth (locus YLR039C, strain RIC1, stronger effect = lower value) was 0.455 (active) and the normalized growth (locus YLR058C, strain SHM2 (second series), stronger effect = lower value) was 0.969. For the same compound, the normalized growth (locus YLR085C, strain ARP6, stronger effect = lower value) was 0.368 (active), the normalized growth (locus YLR262C, strain YPT6, stronger effect = lower value) was 0.468 (active) and the normalized growth (locus YML094W, strain GIM5, stronger effect = lower value) was 0.833 (active). For the same compound, the normalized growth (locus YMR219W, strain ESC1, stronger effect = lower value) was 0.972, the normalized growth (locus YMR263W, strain SAP30, stronger effect = lower value) was 0.953 and the normalized growth (locus YMR307W, strain GAS1, stronger effect = lower value) was 0.417 (active). For the same compound, the normalized growth (locus YNL153C, strain GIM3, stronger effect = lower value) was 0.965, the normalized growth (locus YNL298W, strain CLA4 (second series), stronger effect = lower value) was 0.676 (active) and the normalized growth (locus YNL322C, strain KRE1, stronger effect = lower value) was 0.97. The normalized growth (locus YNR030W, strain Alg12, stronger effect = lower value) was 0.759 (active), the normalized growth (locus YOL006C, strain TOP1, stronger effect = lower value) was 0.522 (active) and the normalized growth (locus YPL055C, strain LGE1, stronger effect = lower value) was 0.811. The normalized growth (locus YPL241C, strain CIN2, stronger effect = lower value) was 0.742 (active) and the normalized growth (locus YPR135W, strain CTF4, stronger effect = lower value) was 0.314 (active).

`Fc1ccc(N/N=C\Cc2nnnn2-c2ccccc2)c(F)c1` showed a normalized growth (locus YAR019C, strain CDC15, stronger effect = lower value) of 0.957, a normalized growth (locus YBL105C, strain PKC1, stronger effect = lower value) of 0.951 and a normalized growth (locus YBR135W, strain CKS1, stronger effect = lower value) of 0.947. It also gave a normalized growth (locus YBR136W, strain MEC1, stronger effect = lower value) of 0.952, a normalized growth (locus YBR160W, strain CDC28, stronger effect = lower value) of 0.961 and a normalized growth (locus YDL017W, strain CDC7, stronger effect = lower value) of 0.956. It also gave a normalized growth (locus YDL028C, strain MPS1, stronger effect = lower value) of 0.955, a normalized growth [1] of 0.967 and a normalized growth (locus YDL108W, strain KIN28, stronger effect = lower value) of 0.948. The normalized growth (locus YDL132W, strain cdc53, stronger effect = lower value) was 0.952, the normalized growth (locus YDL214C, strain PRR2, stronger effect = lower value) was 0.554 (active) and the normalized growth (locus YDR052C, strain DBF4, stronger effect = lower value) was 0.946. The normalized growth (locus YDR054C, strain cdc34, stronger effect = lower value) was 0.904, the normalized growth (locus YDR226W, strain ADK1, stronger effect = lower value) was 0.95 and the normalized growth (locus YDR477W, strain SNF1, stronger effect = lower value) was 0.332 (active). For the same compound, the normalized growth (locus YER123W, strain YCK3, stronger effect = lower value) was 0.283 (active), the normalized growth (locus YER133W, strain GLC7, stronger effect = lower value) was 0.592 (active) and the normalized growth (locus YFL009W, strain cdc4, stronger effect = lower value) was 0.954. The normalized growth (locus YFL029C, strain CAK1, stronger effect = lower value) was 0.955, the normalized growth (locus YFR003C, strain YPI1, stronger effect = lower value) was 0.955 and the normalized growth (locus YFR019W, strain FAB1, stronger effect = lower value) was 0.414 (active). For the same compound, the normalized growth (locus YFR028C, strain CDC14, stronger effect = lower value) was 0.953, the normalized growth (locus YGR040W, strain KSS1, stronger effect = lower value) was 0.478 (active) and the normalized growth (locus YGR052W, strain FMP48, stronger effect = lower value) was 0.302 (active). For the same compound, the normalized growth (locus YGR092W, strain DBF2, stronger effect = lower value) was 0.122 (active), the normalized growth [2] was 0.387 (active) and the normalized growth (locus YHR079C, strain IRE1, stronger effect = lower value) was 0.366 (active). The normalized growth (locus YHR082C, strain KSP1, stronger effect = lower value) was 0.571 (active), the normalized growth (locus YHR205W, strain SCH9, stronger effect = lower value) was 0.622 and the normalized growth (locus YIL147C, strain SLN1, stronger effect = lower value) was 0.958. The normalized growth (locus YJL095W, strain BCK1, stronger effect = lower value) was 0.16 (active), the normalized growth (locus YJL128C, strain PBS2, stronger effect = lower value) was 0.963 and the normalized growth (locus YJL157C, strain FAR1, stronger effect = lower value) was 0.519 (active). The normalized growth (locus YJR016C, strain ILV3, stronger effect = lower value) was 0.973, the normalized growth (locus YJR066W, strain TOR1 (second series), stronger effect = lower value) was 0.246 (active) and the normalized growth (locus YJR066W, strain TOR1, stronger effect = lower value) was 0.356 (active). For the same compound, the normalized growth (locus YKL048C, strain ELM1, stronger effect = lower value) was 0.55 (active), the normalized growth (locus YKL067W, strain YNK1, stronger effect = lower value) was 0.427 (active) and the normalized growth (locus YKL101W, strain HSL1, stronger effect = lower value) was 0.341 (active). The normalized growth (locus YKL193C, strain SDS22, stronger effect = lower value) was 0.954, the normalized growth (locus YKL203C, strain TOR2, stronger effect = lower value) was 0.481 (active) and the normalized growth (locus YLR113W, strain HOG1, stronger effect = lower value) was 0.426 (active). The normalized growth (locus YLR133W, strain CKI1, stronger effect = lower value) was 0.55 (active), the normalized growth (locus YLR403W, strain SFP1, stronger effect = lower value) was 0.429 (active) and the normalized growth (locus YML070W, strain DAK1, stronger effect = lower value) was 0.249 (active). The normalized growth (locus YMR001C, strain CDC5, stronger effect = lower value) was 0.951, the normalized growth (locus YMR205C, strain PFK2 (second series), stronger effect = lower value) was 0.646 (active) and the normalized growth (locus YMR277W, strain FCP1, stronger effect = lower value) was 0.952. The normalized growth (locus YNL006W, strain LST8, stronger effect = lower value) was 0.962, the normalized growth (locus YNL020C, strain ARK1, stronger effect = lower value) was 0.536 (active) and the normalized growth (locus YNL161W, strain CBK1, stronger effect = lower value) was 0.954. For the same compound, the normalized growth (locus YNL183C, strain NPR1, stronger effect = lower value) was 0.358 (active), the normalized growth (locus YNL207W, strain RIO2, stronger effect = lower value) was 0.952 and the normalized growth (locus YNL222W, strain SSU72, stronger effect = lower value) was 0.954. For the same compound, the normalized growth (locus YNL307C, strain MCK1 (second series), stronger effect = lower value) was 0.189 (active), the normalized growth (locus YOL078W, strain AVO1, stronger effect = lower value) was 0.947 and the normalized growth (locus YOL136C, strain PFK27, stronger effect = lower value) was 0.385 (active). For the same compound, the normalized growth (locus YOR061W, strain CKA2, stronger effect = lower value) was 0.222 (active), the normalized growth (locus YOR119C, strain RIO1, stronger effect = lower value) was 0.408 (active) and the normalized growth (locus YOR231W, strain MKK1, stronger effect = lower value) was 0.328 (active). The normalized growth (locus YOR329C, strain SCD5, stronger effect = lower value) was 0.964, the normalized growth (locus YPL031C, strain PHO85, stronger effect = lower value) was 0.315 (active) and the normalized growth (locus YPL153C, strain RAD53, stronger effect = lower value) was 0.359 (active). The normalized growth (locus YPL204W, strain HRR25, stronger effect = lower value) was 0.406 (active), the normalized growth (locus YPL209C, strain IPL1, stronger effect = lower value) was 0.958 and the normalized growth (locus YPL256C, strain CLN2, stronger effect = lower value) was 0.537 (active). For the same compound, the normalized growth (locus YPR025C, strain CCL1, stronger effect = lower value) was 0.956, the normalized growth (locus YPR106W, strain ISR1, stronger effect = lower value) was 0.976 and the normalized growth (locus YPR111W, strain DBF20, stronger effect = lower value) was 0.97. The normalized growth (strain NNK1, stronger effect = lower value) was 0.971 and the normalized growth (strain TSCII, stronger effect = lower value) was 0.945.
